Sampled rows, rich in hits. Any-hit rate of the full collection: about 2.2%.
EWS-Fli inh: EWS/Fli-driven NR0B1 reporter inhibitors, primary screen, A673 cells, NR0B1 luciferase, luminescence, MLPCN library; AID 651661, 2012; hit rate 0.67% among 350,000; viability-normalised; inhibition, % at 12.6 µM;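 active = mean inhibition of at least 50% after viability correction, with every replicate also passing that limit; inconclusive = mean reaches 50% but only one of two replicates passes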;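 note: firefly luciferase signal divided by Alamar Blue viability fluorescence both relative to DMSO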
PAX8 inh HTS: inhibitors of PAX8-driven TPO luciferase reporter, primary screen, RMG-I cells, single concentration | hit rate 1.2% among 360,000 | SteadyGlo, 24 h | inhibition, % at 12.6 µM;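 active = mean replicate inhibition at least 60% with every replicate also reaching 60%; inconclusive = only one of the two criteria is met; inactive = mean below 60% and not all replicates reaching 60%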;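 note: luciferase light reporting Pax8 driven TPO promoter activity; plate controls were median of neutral control wells for no effect and mitoxantrone controls for full effect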
LGR2 inh: inhibitors of bursicon-induced LGR2 CRE-luciferase signal, primary screen, cell-based, HEK293, CRE-luciferase reporter, bursicon stimulation | inhibition, % at 9.99 µM | hit rate 0.35% among 380,000 | AID 720647, 2013 | bursicon-stimulated, 4 h;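 active = drop in luminescence signal, shown as inhibition above about 50% in the replicate tests, limit read from the data, passing the limit was not always enough; inconclusive = probably only some replicates passing the limit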;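 note: agonist challenge used bursicon conditioned medium at about half maximal strength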
EBV LMP1 NFkB: EBV LMP1-driven NF-kappaB luciferase reporter inhibitors, primary screen, cell-based, luminescence, single point; LMP1-induced NF-kappaB luciferase reporter cells; inhibition, % at 12.5 µM; hit rate 0.69% among 350,000; AID 504558, 2011; in the data active = inhibition above about 41%; inconclusive = no clear call, values can overlap the other calls;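 note: 0% = neutral control wells and 100% = reference inhibitor control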
MITF TRPM1 inh: inhibitors of MITF-dependent TRPM1 promoter reporter, primary screen, cell-based, SK-MEL-5, single point, luciferase | SK-MEL-5 TRPM1 promoter luciferase, 24 h | inhibition, % at 12.5 µM | hit rate 0.83% among 330,000;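 active = mean inhibition across replicates of 60% or more, whatever share of single replicates reaches that level; inconclusive = some that reach 60%, reason not given; inactive = mean inhibition across replicates below 60%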
Shn3 3UTR inh: reduction of Shn3 3'UTR firefly luciferase signal, primary screen, Schnurri-3 inhibitor project, cell-based, Clone20 osteoblasts, set 2 | AID 588674, 2011 | inhibition, % at 12.5 µM | hit rate 0.52% among 360,000 | Clone20 osteoblast Shn3 3'UTR firefly luciferase, 24 h;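 active = mean inhibition of at least 75% with every replicate also reaching 75%; inconclusive = mean inhibition at least 75% but some replicate below; inactive = mean inhibition below 75%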;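 note: 0% = median of neutral control wells and 100% = pilot-screen positive control compound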
* marks the source's active call; other numbers are inactive results; ? = inconclusive; . = not tested or not shown; ! = repeats disagree.

SMILES	EWS-Fli inh	PAX8 inh HTS	LGR2 inh	EBV LMP1 NFkB	MITF TRPM1 inh	Shn3 3UTR inh
COC(=O)c1ccccc1NC(=O)C(C)c1ccc([N+](=O)[O-])cc1 (configuration not stated)	-15	0	-18	62*	4	7
C[C@@H]1CN([C@H](C)CO)C(=O)Cc2cc(NS(=O)(=O)c3ccc(F)cc3)ccc2O[C@H]1CN(C)S(=O)(=O)c1cccs1	-4	-1	-3	.	.	.
COc1ccccc1-c1cnc2c(c1)C(=O)N([C@@H](C)CO)C[C@H](C)[C@H](CN(C)Cc1ccncc1)O2	-13	.	-3	.	.	.
COc1ccc(N2C(=O)CC(Sc3nc(C)cc(C)c3C#N)C2=O)cc1 (configuration not stated)	.	.	-12	5	-11	-25
C[C@H]1CN([C@@H](C)CO)C(=O)c2cc(C3=CCCC3)cnc2O[C@H]1CN(C)Cc1ccc(F)cc1	1	.	4	.	.	.
O=C1/C(=C/c2cccs2)CCC/C1=C\c1cccs1	.	-192	-134	-33	-75	-22
CCN(CC)c1ccc2c(C)c(Cl)c(=O)oc2c1	17	4	-21	0	-1	5
COC(=O)c1cccc(CSc2nc3ccccc3[nH]2)c1	59*	-37	-102	-16	-4	-12
CC1=C/C(=N\OS(=O)(=O)c2ccccc2)C(C)=CC1=O	.	.	36	9	34	93*
COCC(=O)N(C)C[C@@H]1Oc2cc(-c3ccc(C#N)cc3)ccc2S(=O)(=O)N([C@@H](C)CO)C[C@H]1C	-3	-9	-7	.	.	.
Cc1c(CCOC(=O)C2C3CC4CC(C3)CC2C4)sc[n+]1CC(=O)c1ccc(Br)cc1 (configuration not stated)	47	12	11	8	95*!	6
CC1C/C(=C/c2ccccn2)C(=O)/C(=C/c2ccccn2)C1 (configuration not stated)	.	.	.	90*	100*	95*
CCN(CC)S(=O)(=O)c1cccc(C(=O)N/N=C/c2ccc(O)c(O)c2O)c1	.	43	11	-11	27	79
COc1cc(C2CC(=O)N(c3ccc(C)cc3)C(=O)C2)cc(OC)c1OC	53*	20	-10	7	32	4
CCOC(=O)Oc1c(OC)cc(C(=O)O[C@@H]2C[C@@H]3CN4CCc5c([nH]c6cc(OC)ccc56)[C@H]4C[C@@H]3[C@H](C(=O)OC)[C@H]2OC)cc1OC	10	75*	0	46*	33	93*
CCN1[C@@H]2Cn3c(ccc(-c4ccc(OC)cc4)c3=O)[C@H]1[C@@H](C(=O)NCC1CC1)[C@@H]2CO	8	-10	-15	.	.	.
Cc1cccc(CNc2ncnc3ccc(-c4ccoc4)cc23)c1	-4	3	29	75*	1	-6
O=C(Nc1ccc(Br)cc1)c1cccc(-n2cnnn2)c1	-24	13	2	8	-7	-5
COc1ccc(S(=O)(=O)N(C)C[C@H]2OCCCC[C@@H](C)Oc3ccc(NS(=O)(=O)c4ccc(Cl)cc4)cc3C(=O)N([C@@H](C)CO)C[C@H]2C)cc1	7	69*	17	.	.	.
COc1cc(NC(=O)COc2cc(O)c3c(c2)OC(C)(C)CC3=O)cc(OC)c1OC	32	.	38	20	72*	86*
COCC#Cc1cnc2c(c1)C(=O)N([C@H](C)CO)C[C@@H](C)[C@H](CN(C)C(=O)CN1CCOCC1)O2	0	-3	2	.	.	.
O=C1NC(=O)C(=CC=Cc2ccccc2)S1	-9	-103	-41	-32	.	-27
O=C(Cc1cccc(C(F)(F)F)c1)OCC(=O)N1CCN(S(=O)(=O)c2ccc(Cl)cc2)CC1	16	9	-2	-7	-6	-4
Cc1ccc2nc(C)cc(N/N=C/c3cccc(O)c3)c2c1	-3	13	-1	-6	-20	0
CN1C(=O)C(CC(=O)NC2CCCCC2)SC1=Nc1ccccc1 (configuration not stated)	-2	7	4	64*	2	2
SMILES	EWS-Fli inh	PAX8 inh HTS	LGR2 inh	EBV LMP1 NFkB	MITF TRPM1 inh	Shn3 3UTR inh
COCC(=O)N(C)C[C@H]1Oc2cc(-c3ccncc3)ccc2S(=O)(=O)N([C@H](C)CO)C[C@@H]1C	-7	.	-20	.	.	.
O=C(C[C@@H]1C=C[C@@H](NS(=O)(=O)c2ccc(F)cc2)[C@H](CO)O1)N1CCC(Cc2ccccc2)CC1	10	21	11	.	.	.
CNC(=S)Nc1ccc(-c2nc3ccc(C)cc3s2)cc1	-7	-74	53*	-10	-75	-12
COc1cc(OC)c(CN2CCc3c([nH]c4ccccc34)C2)cc1Br	19	12	11	75*	17	19
COc1cccc(C(=O)O/N=C(\N)c2ccccn2)c1	48	25	101*	68*	84*	39
COc1ccc(S(=O)(=O)N[C@@H]2CC[C@H](CCn3cc(-c4cccc(F)c4)nn3)O[C@H]2CO)cc1	9	13	-13	.	.	.
O=C(NCCOc1ccccc1)c1ccc2c(c1)OCO2	.	.	.	66*	59	-4
O=C(CCN1C(=O)/C(=C/c2ccccc2Cl)SC1=S)Nc1ccccc1C(=O)O	6	100*	16	-5	11	-8
CCc1c(C)nc2cc(-c3ccc(OC)c(OC)c3)nn2c1NCC1CC1	.	.	.	80*	-22	93*
Cc1noc(C)c1S(=O)(=O)N(C)C[C@H]1OCCCC[C@@H](C)Oc2ccc(NS(=O)(=O)c3ccc(Cl)cc3)cc2C(=O)N([C@@H](C)CO)C[C@@H]1C	13	88*	-6	.	.	.
Cc1ccc(-n2nnnc2Sc2ccc(S(=O)(=O)NCCN(C)C)cc2[N+](=O)[O-])cc1	?	?	.	47*	92*	-46
O=C(NCc1ccco1)c1cnn2c(C(F)F)cc(-c3ccccc3)nc12	.	.	.	-8	22	-5
COc1ccc(NC(=O)N[C@H]2CC[C@H](CCNC(=O)CCN3CCCCC3)O[C@@H]2CO)cc1	1	-21	13	.	.	.
C[C@H]1CN([C@@H](C)CO)C(=O)Cc2cc(NC(=O)CCC(F)(F)F)ccc2O[C@H]1CN(C)S(=O)(=O)c1ccc(Cl)cc1	56*	?	5	4	30	28
Cc1ccc(Cc2nc(-c3ccccn3)no2)cc1	.	.	-3	-18	-49	-88

Bioassay records (PubChem)
